Targets with a hit are over-represented here; the source holds about 8,800 in all. About 0.5% of all pairs of compound and target were hits. Values without a mark were called inactive.
Experiments:
Test in all cases: log2 fold change, soluble protein after heating vs DMSO (PISA); higher = thermal stabilisation; K562 lysate, 10 uM; active = over 0.2 and 3.5 SD of the protein, either way, in both replicates (recomputed)
alvocidib = compound: CN1CC[C@H](c2c(O)cc(O)c3c(=O)cc(-c4ccccc4Cl)oc23)[C@H](O)C1 [alvocidib]
In short: (§1)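 To prepare the extract, K562 pellets were dounce-homogenised in PBS pH 7.4 with 1 mM MgCl2, giving crude material at 1 mg/mL protein. This was treated with 10 μM compound for 30 min, then heated in aliquots for 3 min over 48°C-58°C before pooling and addition of NP-40 to 0.5% at 4°C. Centrifugation at 21,000xg for 90 min left soluble protein in the supernatant, which TMTpro 16plex LC-MS/MS quantified with equalised channel sums. Results are log-two fold changes in thermal stability compared with solvent controls, from duplicates.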

Tubastatin A = compound: CN1CCc2c(c3ccccc3n2Cc2ccc(C(=O)NO)cc2)C1 [Tubastatin A]
In short: as §1

[1] = compound: CNC(=O)C1=CC=CC=C1NC2=NC(=NC=C2Cl)NC3=C(C=C(C=C3)N4CCOCC4)OC
In short: as §1

defactinib = compound: CNC(=O)c1ccc(Nc2ncc(C(F)(F)F)c(NCc3nccnc3N(C)S(C)(=O)=O)n2)cc1 [defactinib]
In short: as §1

[2] = compound: CNc1nc(-c2ccc3c(N)n[nH]c3c2)cc(N2C[C@@H](C(=O)NC3CCCCC3)CC[C@H]2C)n1
In short: as §1

encorafenib = compound: COC(=O)N[C@@H](C)CNc1nccc(-c2cn(C(C)C)nc2-c2cc(Cl)cc(NS(C)(=O)=O)c2F)n1 [encorafenib]
In short: as §1

[3] = compound: COC(=O)[C@H](CCSC)NC(=O)C1=C(C=C(C=C1)NC[C@H](CS)N)C2=CC=CC=C2
In short: as §1

alisertib = compound: COc1cc(Nc2ncc3c(n2)-c2ccc(Cl)cc2C(c2c(F)cccc2OC)=NC3)ccc1C(=O)O [alisertib]
In short: as §1

[4] = compound: COc1cc2nc(-c3cc(F)ccc3O)nc(N[C@@H]3CNC[C@H]3C(C)(C)O)c2cc1OC
In short: as §1

gefitinib = compound: COc1cc2ncnc(Nc3ccc(F)c(Cl)c3)c2cc1OCCCN1CCOCC1 [gefitinib]
In short: as §1

lapatinib = compound: CS(=O)(=O)CCNCc1ccc(-c2ccc3ncnc(Nc4ccc(OCc5cccc(F)c5)c(Cl)c4)c3c2)o1 [lapatinib]
In short: as §1

pictilisib = compound: CS(=O)(=O)N1CCN(Cc2cc3nc(-c4cccc5[nH]ncc45)nc(N4CCOCC4)c3s2)CC1 [pictilisib]
In short: as §1

crizotinib = compound: C[C@@H](Oc1cc(-c2cnn(C3CCNCC3)c2)cnc1N)c1c(Cl)ccc(F)c1Cl [crizotinib]
In short: as §1

[5] = compound: C[C@H](C1=CC=C(C=C1)C(=O)NC2=C3C=CNC3=NC=C2)N
In short: as §1

duvelisib = compound: C[C@H](Nc1ncnc2nc[nH]c12)c1cc2cccc(Cl)c2c(=O)n1-c1ccccc1 [duvelisib]
In short: as §1

gandotinib = compound: Cc1cc(Nc2cc(CN3CCOCC3)c3nc(C)c(Cc4ccc(Cl)cc4F)n3n2)n[nH]1 [gandotinib]
In short: as §1

tozasertib = compound: Cc1cc(Nc2cc(N3CCN(C)CC3)nc(Sc3ccc(NC(=O)C4CC4)cc3)n2)n[nH]1 [tozasertib]
In short: as §1

doramapimod = compound: Cc1ccc(-n2nc(C(C)(C)C)cc2NC(=O)Nc2ccc(OCCN3CCOCC3)c3ccccc23)cc1 [doramapimod]
In short: as §1

bafetinib = compound: Cc1ccc(NC(=O)c2ccc(CN3CC[C@H](N(C)C)C3)c(C(F)(F)F)c2)cc1Nc1nccc(-c2cncnc2)n1 [bafetinib]
In short: as §1

[6] = compound: Cc1cccc(CC(=O)N2CCc3c2ccc(-c2cn(C)c4ncnc(N)c24)c3F)n1
In short: as §1

UniProt Q9BQQ3, sequence (Q9BQQ3 whole entry, looked up): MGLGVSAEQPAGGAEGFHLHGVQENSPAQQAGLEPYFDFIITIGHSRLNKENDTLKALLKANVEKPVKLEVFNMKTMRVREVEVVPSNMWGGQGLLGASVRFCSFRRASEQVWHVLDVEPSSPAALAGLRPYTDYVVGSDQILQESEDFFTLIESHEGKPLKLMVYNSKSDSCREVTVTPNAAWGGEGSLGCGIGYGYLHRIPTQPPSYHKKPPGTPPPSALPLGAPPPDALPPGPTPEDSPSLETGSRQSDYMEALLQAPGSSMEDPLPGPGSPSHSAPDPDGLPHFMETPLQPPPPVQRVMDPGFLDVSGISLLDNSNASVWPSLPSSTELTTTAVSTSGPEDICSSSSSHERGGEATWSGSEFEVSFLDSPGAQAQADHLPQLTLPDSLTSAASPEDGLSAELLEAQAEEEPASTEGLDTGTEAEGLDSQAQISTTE
UniProt Q9Y5Q8, sequence (Q9Y5Q8 whole entry, looked up): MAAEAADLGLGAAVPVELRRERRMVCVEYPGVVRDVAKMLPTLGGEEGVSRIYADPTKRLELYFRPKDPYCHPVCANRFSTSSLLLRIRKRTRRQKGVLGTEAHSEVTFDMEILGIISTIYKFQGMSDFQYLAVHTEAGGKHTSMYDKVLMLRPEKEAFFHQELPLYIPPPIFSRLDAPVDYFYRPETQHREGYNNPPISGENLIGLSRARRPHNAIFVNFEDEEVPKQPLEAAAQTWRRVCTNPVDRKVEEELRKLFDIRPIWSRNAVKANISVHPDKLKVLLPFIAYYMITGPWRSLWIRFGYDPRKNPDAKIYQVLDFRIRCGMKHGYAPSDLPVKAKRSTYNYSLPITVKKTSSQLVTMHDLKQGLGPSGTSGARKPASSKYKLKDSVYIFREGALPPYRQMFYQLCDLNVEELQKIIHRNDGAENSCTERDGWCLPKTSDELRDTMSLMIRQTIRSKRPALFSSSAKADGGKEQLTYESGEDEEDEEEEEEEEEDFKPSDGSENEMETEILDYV
UniProt Q9Y223, sequence (Q9Y223 whole entry, looked up): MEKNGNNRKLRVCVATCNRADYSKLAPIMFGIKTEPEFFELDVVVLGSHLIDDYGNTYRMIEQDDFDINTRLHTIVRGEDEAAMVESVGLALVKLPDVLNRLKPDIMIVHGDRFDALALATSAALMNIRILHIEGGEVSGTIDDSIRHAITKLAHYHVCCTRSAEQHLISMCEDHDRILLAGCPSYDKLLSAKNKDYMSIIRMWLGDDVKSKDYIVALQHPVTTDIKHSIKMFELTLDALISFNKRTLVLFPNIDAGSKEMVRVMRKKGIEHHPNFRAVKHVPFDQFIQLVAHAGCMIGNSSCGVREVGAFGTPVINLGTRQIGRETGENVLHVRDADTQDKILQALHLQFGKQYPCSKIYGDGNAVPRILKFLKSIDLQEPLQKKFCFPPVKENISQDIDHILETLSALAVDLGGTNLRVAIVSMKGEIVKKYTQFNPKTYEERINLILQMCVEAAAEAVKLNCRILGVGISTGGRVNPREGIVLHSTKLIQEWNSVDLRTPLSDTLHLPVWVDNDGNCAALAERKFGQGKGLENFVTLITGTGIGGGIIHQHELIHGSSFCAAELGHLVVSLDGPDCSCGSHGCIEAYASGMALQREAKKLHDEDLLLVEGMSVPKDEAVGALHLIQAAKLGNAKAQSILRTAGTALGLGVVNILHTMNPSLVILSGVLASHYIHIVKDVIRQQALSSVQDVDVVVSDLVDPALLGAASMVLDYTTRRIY
UniProt Q96AB3, sequence (Q96AB3 whole entry, looked up): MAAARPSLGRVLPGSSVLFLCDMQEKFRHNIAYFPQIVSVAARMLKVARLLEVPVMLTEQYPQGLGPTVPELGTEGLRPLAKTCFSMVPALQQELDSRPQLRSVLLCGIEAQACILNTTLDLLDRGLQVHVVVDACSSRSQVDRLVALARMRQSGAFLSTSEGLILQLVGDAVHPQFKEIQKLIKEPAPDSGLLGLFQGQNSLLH
UniProt P25098, sequence (P25098 whole entry, looked up): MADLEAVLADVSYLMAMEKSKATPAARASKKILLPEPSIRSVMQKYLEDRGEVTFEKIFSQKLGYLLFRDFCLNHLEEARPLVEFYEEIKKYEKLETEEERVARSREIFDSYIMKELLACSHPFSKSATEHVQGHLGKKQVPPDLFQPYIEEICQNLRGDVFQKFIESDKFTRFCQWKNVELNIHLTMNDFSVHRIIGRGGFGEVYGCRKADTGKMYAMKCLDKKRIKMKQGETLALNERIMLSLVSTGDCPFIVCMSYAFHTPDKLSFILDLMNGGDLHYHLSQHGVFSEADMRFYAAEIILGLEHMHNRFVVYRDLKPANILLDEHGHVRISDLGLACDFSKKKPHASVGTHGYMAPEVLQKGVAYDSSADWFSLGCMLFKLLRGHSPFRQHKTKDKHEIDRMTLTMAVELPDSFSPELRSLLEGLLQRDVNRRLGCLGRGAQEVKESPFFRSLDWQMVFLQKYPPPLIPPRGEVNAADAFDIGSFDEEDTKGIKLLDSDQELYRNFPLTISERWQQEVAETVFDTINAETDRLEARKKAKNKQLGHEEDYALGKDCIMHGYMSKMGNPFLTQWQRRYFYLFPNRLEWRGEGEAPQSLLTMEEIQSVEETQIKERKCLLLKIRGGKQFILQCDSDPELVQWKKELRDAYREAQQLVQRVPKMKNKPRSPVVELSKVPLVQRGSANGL
UniProt Q9BT25, sequence (Q9BT25 whole entry, looked up): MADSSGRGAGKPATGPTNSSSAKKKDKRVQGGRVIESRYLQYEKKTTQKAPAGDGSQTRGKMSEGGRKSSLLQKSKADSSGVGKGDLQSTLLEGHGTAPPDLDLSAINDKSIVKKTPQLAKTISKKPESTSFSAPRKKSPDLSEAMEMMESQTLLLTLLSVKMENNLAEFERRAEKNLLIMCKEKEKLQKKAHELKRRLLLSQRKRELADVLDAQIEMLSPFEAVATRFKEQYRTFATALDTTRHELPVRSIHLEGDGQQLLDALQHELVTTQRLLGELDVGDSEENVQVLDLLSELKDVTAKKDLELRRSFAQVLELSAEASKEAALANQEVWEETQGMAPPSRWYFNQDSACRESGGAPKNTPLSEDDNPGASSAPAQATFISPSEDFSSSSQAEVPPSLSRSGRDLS
UniProt Q99795, sequence (Q99795 whole entry, looked up): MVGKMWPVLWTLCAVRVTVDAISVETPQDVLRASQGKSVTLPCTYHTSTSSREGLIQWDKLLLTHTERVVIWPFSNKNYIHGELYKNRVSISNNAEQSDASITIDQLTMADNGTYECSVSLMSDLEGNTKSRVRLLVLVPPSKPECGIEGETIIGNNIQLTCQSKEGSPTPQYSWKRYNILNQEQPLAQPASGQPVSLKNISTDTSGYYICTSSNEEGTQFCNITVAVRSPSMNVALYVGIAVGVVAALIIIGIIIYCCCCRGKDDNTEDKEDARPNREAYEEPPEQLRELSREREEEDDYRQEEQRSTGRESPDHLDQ
UniProt Q9H4A6, sequence (Q9H4A6 whole entry, looked up): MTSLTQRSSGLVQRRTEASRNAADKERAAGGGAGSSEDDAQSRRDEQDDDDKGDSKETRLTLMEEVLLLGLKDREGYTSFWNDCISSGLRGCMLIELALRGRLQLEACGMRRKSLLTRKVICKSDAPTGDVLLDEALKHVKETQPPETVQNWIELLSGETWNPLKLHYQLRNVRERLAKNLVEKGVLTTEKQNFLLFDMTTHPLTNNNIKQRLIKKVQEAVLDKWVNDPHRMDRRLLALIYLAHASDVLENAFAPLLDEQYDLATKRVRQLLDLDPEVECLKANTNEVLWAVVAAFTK
UniProt P23677, sequence (P23677 whole entry, looked up): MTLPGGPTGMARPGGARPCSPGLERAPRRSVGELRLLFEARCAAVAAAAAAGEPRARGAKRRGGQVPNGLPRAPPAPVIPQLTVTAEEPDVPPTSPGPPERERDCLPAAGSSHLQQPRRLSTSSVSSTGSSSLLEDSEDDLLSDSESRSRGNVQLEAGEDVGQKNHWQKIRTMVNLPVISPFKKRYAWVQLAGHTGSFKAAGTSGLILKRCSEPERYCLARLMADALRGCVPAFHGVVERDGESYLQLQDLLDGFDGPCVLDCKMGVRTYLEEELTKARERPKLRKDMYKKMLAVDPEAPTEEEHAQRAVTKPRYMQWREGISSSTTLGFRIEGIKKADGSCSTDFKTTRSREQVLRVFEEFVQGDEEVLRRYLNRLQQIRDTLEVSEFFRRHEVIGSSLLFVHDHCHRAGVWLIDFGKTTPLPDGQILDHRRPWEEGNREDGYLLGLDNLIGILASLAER
UniProt Q969S8, sequence (Q969S8 whole entry, looked up): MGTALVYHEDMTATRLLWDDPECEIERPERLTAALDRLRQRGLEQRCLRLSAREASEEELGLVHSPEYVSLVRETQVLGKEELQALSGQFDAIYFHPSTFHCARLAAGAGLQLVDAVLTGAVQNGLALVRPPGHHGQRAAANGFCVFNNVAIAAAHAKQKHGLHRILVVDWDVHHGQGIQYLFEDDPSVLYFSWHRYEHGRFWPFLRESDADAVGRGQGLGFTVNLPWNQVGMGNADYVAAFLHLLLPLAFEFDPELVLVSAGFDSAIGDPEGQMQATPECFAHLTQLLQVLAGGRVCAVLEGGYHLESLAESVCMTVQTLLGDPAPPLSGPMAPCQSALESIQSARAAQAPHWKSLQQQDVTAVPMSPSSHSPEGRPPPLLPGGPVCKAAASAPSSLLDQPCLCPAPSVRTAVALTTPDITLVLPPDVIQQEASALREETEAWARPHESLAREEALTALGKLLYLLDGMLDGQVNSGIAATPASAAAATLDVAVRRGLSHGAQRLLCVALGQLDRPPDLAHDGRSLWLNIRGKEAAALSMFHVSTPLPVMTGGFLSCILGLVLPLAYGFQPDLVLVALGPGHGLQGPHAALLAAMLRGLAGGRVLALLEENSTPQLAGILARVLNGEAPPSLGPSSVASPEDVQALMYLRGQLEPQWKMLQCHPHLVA
UniProt P28161, sequence (P28161 whole entry, looked up): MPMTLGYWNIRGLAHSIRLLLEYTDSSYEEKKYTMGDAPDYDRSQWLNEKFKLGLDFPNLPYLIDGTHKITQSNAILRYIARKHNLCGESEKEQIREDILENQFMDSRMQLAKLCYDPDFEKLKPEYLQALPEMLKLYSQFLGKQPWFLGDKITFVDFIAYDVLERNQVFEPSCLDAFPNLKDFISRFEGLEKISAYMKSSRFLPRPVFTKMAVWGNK

Target	log2 fold change (alvocidib)	log2 fold change (Tubastatin A)	log2 fold change [1]	log2 fold change (defactinib)	log2 fold change [2]	log2 fold change (encorafenib)	log2 fold change [3]	log2 fold change (alisertib)	log2 fold change [4]	log2 fold change (gefitinib)	log2 fold change (lapatinib)	log2 fold change (pictilisib)	log2 fold change (crizotinib)	log2 fold change [5]	log2 fold change (duvelisib)	log2 fold change (gandotinib)	log2 fold change (tozasertib)	log2 fold change (doramapimod)	log2 fold change (bafetinib)	log2 fold change [6]
GSTZ1 (UniProt G3V4T6)	-0.016	0.018	0.01	0.061	0.028	-0.045	0.35 (active)	0.023	0.049	0.002	0	0.04	-0.015	-0.067	0.028	0.061	0.004	-0.035	-0.071	0.146
KBTBD4 isoform 2 (UniProt Q9NVX7)	-0.064	-0.048	-0.016	0.024	0.193	0.048	-0.08	-0.098	-0.046	0.121	0.03	-0.015	-0.038	-0.075	0.056	0.109	-0.068	-0.023	-0.013	0.047
HLTF (UniProt Q14527)	-0.027	-0.083	-0.001	0.028	0.025	0.004	0.104	0.048	0.01	0.076	0.045	0.061	-0.019	-0.063	-0.05	-0.021	0.004	-0.007	-0.087	0.035
GPA33 (UniProt Q99795)	-0.349	0.103	-0.076	-0.099	-0.193	0.053	-0.027	0.071	0.039	0.125	-0.064	0.059		-0.584 (active)	0.154	0.567 (active)	-0.015		-0.051	0.554
IRAK4 (UniProt Q9NWZ3)	0.01	-0.083	0.261 (active)	0.145	-0.018	-0.032	0.032	0.006	0.111	0.045	-0.021	-0.018	0.175	0.012	0.026	-0.082	0	0.011	-0.013	0.012
ITPKA (UniProt P23677)	-0.001	-0.194	-0.017	0.017	0.015	-0.021	0.375 (active)	-0.004	0	0.011	-0.043	-0.055	-0.012	-0.012	-0.038	-0.012	0.051	0.016	-0.043	0.051
GRK2 (UniProt P25098)	0.001	-0.08	0.068	0.106	0.044	0.001	0.086	-0.042	0.066	-0.041	-0.063	0.015	-0.038	0.024	0.017	0.077	-0.02	0.033	-0.017	-0.035
GSTM2 (UniProt P28161)	0.079	0.045	0.009	0.036	-0.016	-0.024	0.068	0.01	-0.015	0.034	-0.024	-0.011		0.121	-0.067	-0.042	0.02		-0.011	-0.079
GNE isoform 2 (UniProt Q9Y223)	0.028	-0.12	0.016	-0.011	-0.024	-0.008	0.176	0.041	0.026	-0.014	0.012	-0.005	-0.053	-0.01	-0.011	-0.127	-0.008	0.021	-0.031	0.034
HAUS8 (UniProt Q9BT25)	0.067	-0.173	-0.012	-0.06	0.064	0.063	-0.004	-0.063	-0.075	-0.031	-0.022	-0.02	-0.055	0.057	-0.075	0.045	0.027	-0.007	-0.037	0.027
HDAC10 (UniProt Q969S8)	0.033	0.49 (active)	-0.075	-0.135	-0.014	0.091	0.08	0.047	-0.006	0.165	-0.101	-0.019	-0.015	-0.042	-0.014	0.029	0.068	-0.046	0.035	0.061
GTF3C5 isoform 3 (UniProt Q9Y5Q8)	-0.005	-0.166	0.029	0.014	-0.012	0.01	0.153	0.004	0.001	-0.004	-0.009	-0.01	-0.047	-0.014	-0.02	-0.002	-0.012	0.063	-0.047	0.02
GOLPH3 (UniProt Q9H4A6)	0.001	-0.123	0.075	0.015	-0.1	0.051	-0.6 (active)	-0.018	-0.024	-0.011	0.007	-0.013	-0.123	-0.049	0.005	0.034	0.025	0.031	-0.073	0.045
HMGN5 (UniProt P82970)	0.04	0.045	-0.029	0.051	0.018	-0.029	-0.023	-0.036	0.006	-0.028	-0.058	0.032	0.046	0.239	0.018	-0.081	0.02	-0.066	0.013	-0.184
GORASP1 (UniProt Q9BQQ3)	-0.052	-0.035	0.018	0.008	-0.071	0.108	-0.009	-0.037	0.076	0.016	-0.031		0.015	-0.103	-0.018	0.002	-0.087	0.015		-0.028
ISOC2 (UniProt Q96AB3)	0.004	-0.017	0.076	0.121	-0.024	0.014	0.122	0.022	0.043	-0.045	-0.036	0.038	0.023	0.05	-0.038	-0.076	-0.065	-0.014	-0.058	0.095

— the supplement of paper PMC10849652
